Most compounds without a hit are left out; they make up all but 3.5% or so of the library.
GPR151 ag: activators of human GPR151, primary screen, cell-based, PathHunter beta-arrestin, luminescence; G-protein coupled receptor 151 (Homo sapiens), Q8TDV0; PathHunter beta-arrestin GPR151 cells; activation, % at 11.2 µM; 650,000 compounds, 1% hits; AID 1508602, 2020; in the data active = activation above about 4.9%
TEAD-YAP inh: TEAD-YAP interaction inhibition, primary screen, TEAD-YAP interaction inhibitor project, luminescence, HEK-TIYL cells; TEAD-Gal4/YAP UAS-luciferase luminescence; AID 1259422, 2018; 640,000 compounds, 1.4% hits; inhibition, % at 9.12 µM; in the data active = inhibition above about 32%
FBW7 activator: FBW7 E3 ligase activators, primary screen, biochemical, AlphaScreen, human | AlphaScreen FBW7–phospho-cyclin E peptide binding, activator screen | normalized activity (activation), % at 26.1 µM | 650,000 compounds, 0.13% hits | AID 1259310, 2017; in the data active = normalized activity above about 1.9%;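 also: purified mutant Fbw7 with reduced substrate affinity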
MITF inh: MITF inhibitors, primary screen, biochemical, AlphaScreen, human; inhibition, % at 2.6 µM; Microphthalmia-associated transcription factor (Homo sapiens), O75030; 650,000 compounds, 0.91% hits; AlphaScreen MITF homodimerization, bead proximity signal; in the data active = inhibition above about 50%
GPR151 conf act: GPR151 activators, triplicate retest, confirmation, cell-based, PathHunter beta-arrestin, luminescence | GPR151 PathHunter beta-arrestin cells, 90 min; % of EA-reagent control over plate median | shares compounds with GPR151 ag | activation, % at 11.2 µM | 6,700 tested, under 10 active;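 active = mean percent activation across replicates above the confirmation screen cutoff of 4.91%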
GPR119 ag: GPR119 activators in beta-arrestin cells, counter-screen for GPR151 activator project, cell-based, PathHunter beta-arrestin, luminescence, triplicate; 90 min; 0 = compound-well median, 100 = enzyme-acceptor control; AID 1508611, 2020; shares compounds with GPR151 ag; 6,700 compounds, 0.3% hits; activation, % at 11.2 µM;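 active = mean percent activation in the counterscreen above 29.09%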;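 also: counterscreen on off-target GPR119 to flag nonselective hits from the GPR151 activator screen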
Target sequence (Q8TDV5 whole entry, looked up): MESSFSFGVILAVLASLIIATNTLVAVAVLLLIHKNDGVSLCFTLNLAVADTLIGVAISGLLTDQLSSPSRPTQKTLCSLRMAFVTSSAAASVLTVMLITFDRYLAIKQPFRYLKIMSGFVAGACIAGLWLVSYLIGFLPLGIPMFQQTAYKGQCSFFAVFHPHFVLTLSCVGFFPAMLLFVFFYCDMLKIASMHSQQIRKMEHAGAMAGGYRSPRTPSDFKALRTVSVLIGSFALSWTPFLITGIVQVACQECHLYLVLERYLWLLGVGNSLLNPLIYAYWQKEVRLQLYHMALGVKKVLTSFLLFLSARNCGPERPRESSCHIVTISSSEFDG
A number is an active result; . = inactive; / = not tested or not shown; ! = repeats disagree.

SMILES | GPR151 ag | TEAD-YAP inh | FBW7 activator | MITF inh | GPR151 conf act | GPR119 ag
CCSc1nc2c(c(=O)n(C)c(=O)n2C)n1Cc1c(F)cccc1Cl | 5.2 | . | . | . | . | .
CCCCCC1CCc2nc(/C=C/c3ccccc3)ccc2C1 (stereo unspecified) | 6.0 | . | . | . | . | .
O=C(Nc1ccc(Cl)c(Cl)c1)c1cnn2cccnc12 | . | . | . | . | / | /
CCC(=O)Nc1ccccc1N1CCCC1 | . | . | . | . | / | /
COc1ccc(/C=C2\SC(=N)N(c3nccs3)C2=O)cc1OC | 5.7 | . | . | . | . | .
CC(=O)N1CCN(Cc2nc3cc(NC(=O)c4ccc(Cl)cc4)ccc3n2C)CC1 | 5.4 | . | . | . | . | .
CCOC(=O)c1sc2nc(CC(=O)OC)nc(N3CCC(C)CC3)c2c1C | . | . | . | . | / | /
Cc1no[n+]([O-])c1COc1ccccc1C=C1C(=O)NC(=S)NC1=O | 6.2 | . | . | . | . | .
CCOP(=O)(OCC)c1nc(-c2cccc([N+](=O)[O-])c2)oc1N1CCCCC1 | 11 | . | . | . | . | .
COc1cccc(OCCOCC(O)CN2CCN(c3ccccc3)CC2)c1 (stereo unspecified) | . | . | . | . | / | /
COc1ccc(OC)c(/C=c2\sc3nc(-c4ccccc4OC(C)=O)nn3c2=O)c1 | . | . | . | . | / | /
COc1ccc(CCN2C(=O)c3ccc(Oc4ccc(Nc5ncnc6ccccc56)cc4)cc3C2=O)cc1OC | 6.6 | 97 | . | . | . | .
O=S(=O)(c1ccccc1)N1CCC2CCCCC2C1 (stereo unspecified) | . | . | . | . | / | /
O=C(NCC1CCCO1)c1cc(=O)[nH]c2ccc(Br)cc12 (stereo unspecified) | 6.7 | . | . | . | . | .
CCOc1ccc(CN2CCN(Cc3cnc(N(C)C)s3)CC2CCO)cc1 (stereo unspecified) | 5.7 | . | . | . | . | .
COc1ccccc1C(=O)Nc1ccnn1C1CCN(Cc2ccc3nsnc3c2)CC1 | 5.6 | . | . | . | . | .
COc1ccc(OCc2cc(C(=O)N[C@H]3CCCCNC3=O)no2)c(Cl)c1 | 5.0 | . | . | . | . | .
Cc1cccn2c(CN[C@@H]3CCCC[C@H]3c3ccccc3)c(C(=O)N3CCOCC3)nc12 | 5.0 | . | . | . | . | .
COc1ccc(CNC(=O)c2ccc(NS(C)(=O)=O)cc2)cc1 | 4.9 | . | . | . | . | .
Cc1cc(Nc2ccc(N3CCOCC3)cc2)nc(Nc2nccc3ccccc23)n1 | 5.3 | 81 | . | . | . | .
CCCCOc1ccc(C(=O)N/C(=C/c2ccc(Cl)cc2)C(N)=O)cc1 | 9.8 | . | . | . | . | .
CC(=O)c1ccc(-c2cc(F)cc3c2OC(CNC(=O)CN(C)C)C3)s1 (stereo unspecified) | 5.6 | . | . | . | . | .
O=C(Nc1ccc(Cl)c(Cl)c1)c1cccc(N2C(=O)c3ccccc3C2=O)c1 | . | . | . | . | / | /
Clc1ccccc1Cn1c(SC23CC4CC(CC(C4)C2)C3)nc2ccccc21 | . | . | . | . | / | /
C[C@@H]1CC[C@H]2C(=O)O[C@@H](COc3ccc(C(C)(C)C)cc3)CN2[C@@H]1c1ccc(Br)cc1 | 5.4 | / | . | . | . | .
SMILES | GPR151 ag | TEAD-YAP inh | FBW7 activator | MITF inh | GPR151 conf act | GPR119 ag
COc1ccc(SCCC(=O)Nc2ccc3sc(C)nc3c2)cc1 | 6.2 | . | . | . | . | .
COc1ccc2oc(-c3ccc(Cl)cc3)cc(=O)c2c1 | . | . | . | . | / | /
COc1ccc(C(=S)N2CCOCC2)cc1O | . | . | . | . | / | /
COC(=O)c1cc(NC(=O)c2ccc(N3CC4CC(C3)c3cccc(=O)n3C4)c(NC(=O)Nc3ccccc3)c2)cc(C(=O)OC)c1 (stereo unspecified) | 6.7 | . | . | . | . | .
O=C(NCc1ccccn1)c1cccc(OC2CCN(C3CCSCC3)CC2)c1 | 8.7 | . | . | . | . | .
CS(=O)(=O)Nc1ccc(C(=O)NCCc2ccccc2)cc1 | 5.7 | . | . | . | . | .
COc1ccc(C)cc1NS(=O)(=O)c1ccc(SC)cc1 | . | . | . | . | / | /
COc1ccc(CCNc2nc(-c3ccc(OC)cc3)ncc2C)cc1 | . | . | . | . | / | /
CC(=O)c1ccc(OCC(O)CNCCOc2ccc(C)cc2)cc1 (stereo unspecified) | . | . | . | . | / | /
Cn1cccc1/C=N/NC(=O)c1nc(N)n[nH]1 | . | . | . | . | / | /
CCN1C(=O)c2cccc3c(N4CCOCC4)ccc(c23)C1=O | . | . | . | . | / | /
CC(=O)N1C(=O)/C(=C2\SC(=O)NC2=O)c2ccccc21 | . | . | . | . | / | /
CCOc1cc(/C=N/Nc2nc3c(c(=O)[nH]c(=O)n3C)n2CC(C)C)ccc1O | 6.6 | . | . | . | . | .
O=C(C1c2ccccc2C(=O)N2CCc3ccccc3C12)N1CCN(C2CCCCC2)CC1 (stereo unspecified) | 12 | . | . | . | . | .
COc1cc2c(cc1NC(=O)c1ccoc1C)oc1ccccc12 | 5.2 | . | . | . | . | .
CCCCn1nnnc1SCC(=O)NNC(=O)c1ccco1 | 5.9 | . | . | . | . | .
COc1cc(C(=O)Oc2ccc3c(=O)c(Oc4cc(C)cc(C)c4)coc3c2)cc(OC)c1OC | . | . | . | . | / | /
Cc1cc(NC2CC2)nc(Nc2ccc(-n3ccnc3)cc2)n1 | 5.3 | . | . | . | . | .
Cc1no[n+]([O-])c1COc1ccccc1C=C1C(=O)NC(=O)NC1=O | . | . | . | . | / | /
COc1ccc(C)cc1NC(=O)c1cnc(N2CCN(c3ncccn3)CC2)c2ccccc12 | . | . | . | . | / | /
COc1ccc(OC)c(NC(=O)CC2C(=O)NCCN2C(=O)C(F)(F)F)c1 (stereo unspecified) | 7.0 | . | . | . | . | .
Cc1ccc2c(c1)C(C)CC(C)(C)N2C(=O)CN1CCN(C)CC1 (stereo unspecified) | . | . | . | . | / | /
COc1ccc(CC2(CCC(=O)N[C@H](C)c3ccc(OC)cc3)CCC(=O)N2)cc1 (stereo partly specified) | 5.1 | . | . | . | . | .
CCOC(=O)Cn1c(=NC(=O)c2cc(=O)c3ccccc3o2)sc2cc(OC)ccc21 | . | . | . | . | / | /
CC(CC(=O)Nc1nc2ccc([N+](=O)[O-])cc2s1)c1ccccc1 (stereo unspecified) | 6.5 | . | . | . | . | .
CC(=O)Nc1ccc(NC(=O)C/C(C)=N/NC(=O)C(=O)NCCO)cc1 | 5.8 | . | . | . | . | .
COc1cc(S(=O)(=O)N(Cc2cccs2)C2CCCC2)ccc1-n1cnnn1 | . | . | . | . | / | /
COc1ccc(-c2csc(NC(=O)c3ccc(S(=O)(=O)N4CCCC4)cc3)n2)c(OC)c1 | 5.5 | . | . | . | . | .

Bioassay records as filed in PubChem BioAssay.
